# Tau ThT inhib: qHTS for Inhibitors of Tau Fibril Formation, Thioflavin T Binding; 2.1% of 270,000 active; Potency, µM (highest dose often 57.4 µM), for the others: at the top dose activity, negative = inhibition, most hits filed as inhibitors; recombinant tau K18 P301L, heparin-induced fibrillization, ThT fluorescence; AID 1460, 2008; note: potency is the fitted concentration of half-maximal effect; nearly all actives have a fitted effect of over 55% in size
# Target sequence (P10636 561-689 P618L limits assumed): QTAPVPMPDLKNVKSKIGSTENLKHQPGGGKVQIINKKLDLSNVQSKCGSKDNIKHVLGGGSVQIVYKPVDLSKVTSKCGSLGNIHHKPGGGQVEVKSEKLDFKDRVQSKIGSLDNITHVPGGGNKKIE
#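 Heparin-induced fibrillization of the P301L-mutant K18 repeat-domain fragment of human tau was followed by ThT binding in quantitative high-throughput format.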
# G9a block: qHTS Assay for Inhibitors of Histone Lysine Methyltransferase G9a; G9a H3K9 monomethylation, AlphaScreen, 2 h; 8.8% of 350,000 active; Potency, µM (doses to about 102 µM), inactives show at the top dose activity, negative = inhibition, usual class: inhibitors; Histone-lysine N-methyltransferase EHMT2 (Homo sapiens), Q96KQ7; note: potency is the fitted concentration of half-maximal effect; nearly all actives have a fitted effect of over 75% in size
# Target sequence (Q96KQ7 913-1193 limits assumed): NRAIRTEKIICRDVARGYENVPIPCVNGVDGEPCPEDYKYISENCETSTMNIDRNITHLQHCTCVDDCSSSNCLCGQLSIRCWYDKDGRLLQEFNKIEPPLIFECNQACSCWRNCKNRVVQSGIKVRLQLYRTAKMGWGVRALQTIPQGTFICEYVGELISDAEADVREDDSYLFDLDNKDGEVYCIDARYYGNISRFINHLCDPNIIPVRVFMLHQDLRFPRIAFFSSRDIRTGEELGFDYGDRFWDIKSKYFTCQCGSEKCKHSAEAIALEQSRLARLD
#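 Signal arises when biotinylated H3K9 peptide, once monomethylated, bridges streptavidin donor and antibody-captured acceptor beads. Enzyme at 20 nM was preincubated 15 min with test compounds; peptide 500 nM and SAM 20 uM then reacted for 2 h.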
# Tau fibril FP: qHTS for Inhibitors of Tau Fibril Formation, Fluorescence Polarization | K18 P301L tau heparin fibrillization, Alexa594 FP, 6 h | Potency, µM (series often up to 57.7 µM), inactives show at the highest dose activity, negative = inhibition, most hits filed as inhibitors | Microtubule-associated protein tau (Homo sapiens), P10636 | AID 1468, 2008 | 0.39% of 280,000 active; note: potency is the fitted concentration of half-maximal effect; nearly all actives have a fitted effect of over 55% in size
#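 K18 P301L tau (15 uM unlabeled/0.24 uM Alexa 594-labeled, final) + compound + heparin 20 uM final; 100 mM NaOAc pH 7; 6 hr 37 C; ThT 30 uM final added, 1 hr RT; FP ex 555/em 632 nm.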
# FBPA coupling cs: qHTS Assay for Inhibitors of Fructose-1,6-bisphosphate Aldolase from Giardia Lamblia: Coupling assay counterscreen. coupling enzyme system counterscreen, AmpLite Red fluorescence. activity change, negative = inhibition, % at 58.2 µM, hits read low. 0.67% of 290,000 active. AID 2472, 2010; in the data active = activity change below about -30%
#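 First, compound is pin-transferred into glyceraldehyde-3-phosphate coupling-enzyme reagent at 57.5 uM final and held 10 min at RT. Next, substrate, coupling system and AmpLite Red are added. After 20 min RT, fluorescence (525/598 nm) is read.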
# Tau fluor cs: Counterscreen qHTS for Inhibitors of Tau Fibril Formation, Fluorescence Polarization. tau K18 P301L Alexa594 fluorescence, heparin fibrillization. Potency, µM (titrated, usually from 57.7 µM), inactives show top-dose activity change, negative = decrease. 0.93% of 280,000 active; note: potency is the fitted concentration of half-maximal effect; nearly all actives have a fitted effect of over 55% in size
#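 Human tau K18 P301L (15 uM unlabeled, 0.24 uM Alexa 594-labeled) in 100 mM sodium acetate pH 7 with 20 uM heparin, 6 hr at 37 C. ThT 30 uM added, 1 hr ambient; Alexa 594 FP and total fluorescence read at 555/632 nm.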
# Sfp inh: qHTS Assay for Inhibitors of Bacillus subtilis Sfp phosphopantetheinyl transferase (PPTase). 4'-phosphopantetheinyl transferase ffp (Bacillus subtilis), Q9F4F7. Biochemical Sfp PPTase activity, qHTS. Potency, µM, without a hit: largest response in the series, negative = inhibition, actives largely listed as inhibitors. 3.5% of 310,000 active. AID 1490, 2009;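 note: the enzyme is Sfp with the accession as filed and its product quenches rhodamine fluorescence; potency is the fitted concentration of half-maximal effect; 0% = enzyme reaction without inhibitor and -100% = no enzyme wells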
#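 With Hepes-Na pH 7.6 buffer containing 10 mM MgCl2, Sfp (15 nM) modified BHQ-2-YbbR (12.5 uM) using rhodamine-CoA (5 uM). Two reads 30 minutes apart at 525/598 nm yielded each well's rate.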
# Starred values were filed as active, the others as inactive; ? = inconclusive; . = no result given; [ ] = another dose, or the depositor's remark. Compounds with a hit are over-represented: about 11% of the library has one in this group of screens. Unless noted, calls come from the whole dose curve; as a rule, active = well fitted curve in the direction sought with a large enough effect; inconclusive = small, poorly fitted or top-dose-only effect, or another doubt; inactive = no such curve, though single readings can be large; an effect the other way counts as inactive or inconclusive. Unless noted, % is set by controls: 0 for no effect and ±100 for the full control effect.
SMILES,Tau ThT inhib,G9a block,Tau fibril FP,FBPA coupling cs,Tau fluor cs,Sfp inh
O=C(CSc1cn[nH]n1)Nc1ccc(O)c(C(=O)O)c1,.,13µM*,.,-1,.,-5%
CC(=O)c1cccc(NC(=O)COC(=O)c2cccs2)c1,-9%,18%,5%,4,-1%,-17%
COc1ccc(NC(=O)CSc2nnc(-c3ccccc3C)n2N)cc1,?,50µM*,-10%,3,-6%,-14%
CSc1ccc(/C=N/n2c(Cc3ccc(Br)cc3)n[nH]c2=S)cc1,?,16µM*,-3%,-2,?,18%
CCN(C(=O)CSc1nnc(Cn2nnc3ccccc32)o1)c1nc(-c2ccccc2)cs1,-12%,6%,0%,2,?,17%
O=C(Nc1cccc([N+](=O)[O-])c1)c1ccc(-c2ccccc2)cc1,-10%,11%[59 µM],-5%,2,-17%,28%
CN(CCC(=O)c1ccccc1)CCC(=O)c1ccccc1,.,32µM*,.,5,.,11%
CCOc1ccc(NC(=O)NC2CCCc3ccccc32)cc1 (stereo unspecified),.,46%,.,0,.,19%
C/C(=N\NC(=O)C(N)=O)c1cccc([N+](=O)[O-])c1,?,?,1%,-2,2%,-20%
CCNc1nc2c(c(=O)[nH]c(=O)n2C)n1CC(O)COc1ccc(Cl)cc1Cl (stereo unspecified),0%,11%[59 µM],6%,.,-7%,.
Cc1ccsc1/C=N/n1cnnc1,-1%,20%[59 µM],1%,0,-7%,17%
CCOC(=O)C[C@@H](C(=O)OCC)[C@@H]1CCCCC1=O,-10%[11.5 µM],.,-12%[11.6 µM],-7,-19%[11.6 µM],-10%
Brc1ccc(CSc2ncn[nH]2)cc1,1%,20%[59 µM],10%,-3,7%,-10%
COc1cccc(/C=N/n2c(COc3ccccc3)n[nH]c2=S)c1,.,1.8µM*,.,3,.,?
O=C(Nc1nnc(SCc2ccccn2)s1)C1CC(=O)N(c2ccccc2)C1 (stereo unspecified),-3%,?,1%,1,-7%,10%
Cc1cccc2c1N(Cc1ccccc1OCCC(C)C)C(=O)C2=O,25µM*,13µM*,-8%,.,-27%,.
Cc1c([N+](=O)[O-])c(C(=O)N2CCCC2)nn1C,-2%,28%[0.501 µM],-4%,4,-6%,6%
Cc1nc2c(C(=O)NCCc3ccccc3Cl)c[nH]n2c(=O)c1Cl,?,50µM*,-9%,0,-7%,1%
CC1(c2nnc(Cc3ccccc3)o2)CC(c2cccc(F)c2)=NO1 (stereo unspecified),.,-8%[2.33 µM],.,.,.,.
Cc1nc(-n2nc(C)c(CCC(C)C)c2C)sc1C(=O)Nc1cccc(Cl)c1C,-11%,14µM*,16%,.,15%,.
NNc1ccc(Cl)nn1,?,.,-3%,0,-14%,45µM*
CCOc1ccc(S(=O)(=O)N2CCOCC2)cc1NC(=O)C1CSC2(C)CCC(=O)N12 (stereo unspecified),.,45µM*,.,.,.,.
CCN(CC)c1ccc(NC(=O)COC(=O)c2cccs2)cc1,-15%,1.3µM*,7%,0,-22%,-6%
CC(=O)NC(c1ccc(C(C)C)cc1)c1ccc2cccnc2c1O (stereo unspecified),.,20%,.,2,.,6%
CCNC(=S)NNC(=O)Nc1ccccc1,-1%,3.2µM*,-5%,-1,-4%,-25%
SMILES,Tau ThT inhib,G9a block,Tau fibril FP,FBPA coupling cs,Tau fluor cs,Sfp inh
CCn1cc(S(=O)(=O)c2ccccc2)c(=O)c2cc(C)ccc21,-2%,-35%[59 µM],0%,.,-3%,.
Cc1cc(C)c(NC(=S)NCC2CCN(C(C)c3ccccc3)C2)c(C)c1 (stereo unspecified),?,10µM*,?,-49*,-16%,3.5µM*
Oc1ccc(/C=N/Nc2ccnc3cc(Cl)ccc23)c(O)c1O,.,22µM*,.,-23,.,45µM*
O=C(O)c1ccc2c(c1)C(=O)N([C@]1(C(=O)O)C[C@H]1c1ccccc1)C2=O,.,3%[12.7 µM],.,4,.,8%
O=C1c2cc(O)cc(O)c2OC[C@@H]1c1ccc(O)c(O)c1,.,.,.,-2,.,-11%
CNC(=S)N(Cc1ccco1)Cc1cc2cc(OC)ccc2[nH]c1=O,-5%,.,-14%[2.34 µM],-1,-8%,1%
Cc1ccc(-c2ccc(/C=N/N3C(=O)C4C5C=CC(CC5)C4C3=O)o2)c([N+](=O)[O-])c1 (stereo unspecified),?,45µM*,0%,-5,?,4%
c1ccc(CN2CCN(c3ncccn3)CC2)nc1,-8%,5.6µM*,-4%,3,4%,56µM*
CN1CCCN(CC(O)COCc2cccs2)CC1 (stereo unspecified),?,40µM*,-10%,0,-7%,13%
Cc1ccc2sc(N(Cc3cccnc3)C(=O)Cc3ccccc3)nc2c1C,-7%,2%[59 µM],-1%,.,-16%,.
Cc1ccc(-n2nc(CO)c(C(=O)NC(C)CCCc3ccccc3)n2)cc1C (stereo unspecified),4%,7%[59 µM],-14%,.,-2%,.
CC(C)CC(=O)Nc1cccc(C(C)O)c1 (stereo unspecified),0%,3%,11%,1,2%,29%
CCOc1ccc(N2C(=O)CC(NCCc3ccncc3)C2=O)cc1 (stereo unspecified),-16%,3%[59 µM],-4%,0,-9%,-8%
NC(=S)NNC(=O)[C@@H]1CCCC[C@@H]1C(=O)O,2%,45µM*,-9%,4,6%,?
S=C(NCC1CCCO1)N1CCN(Cc2ccccc2)CC1 (stereo unspecified),-9%,16µM*,-1%,0,-9%,?
Cc1cc(C(=O)OCC(=O)Nc2c(Cl)cccc2C(F)(F)F)c(C)o1,.,-50%,.,.,.,.
Cc1c(Cl)cnc(NC(=O)COC(=O)c2nn(C)c(=O)c3ccccc23)c1Cl,-7%,45µM*,-1%,4,-8%,-7%
N#C/C(=C/c1ccc(-c2cc(C(=O)O)cc(C(=O)O)c2)o1)c1nc2ccccc2s1,?,11µM*,2%,10,-18%,56µM*
Cc1cc(SCC(=O)O)nc2ccccc12,0%,11%,-1%,6,9%,-7%
O=C(CCCn1c(=S)[nH]c2cc3c(cc2c1=O)OCO3)NCc1ccco1,-2%,4%,-1%,3,-1%,10%
